# Measurements reported in PubChem BioAssay AID1159580 (chemical genetic matrix, 2015).
# Among all 5,500 compounds or so, about 2,000 (36%) were called active. Inconclusive results (about 18%) are left out. This is one part of the list. Unmarked numbers belong to inactive results. Cut-off read from the data, not from the text of the source: active = normalized growth mostly below about 0.91 (no sharp cut-off); inconclusive = no clear call, values can overlap the other calls; inactive = mostly above about 0.92.
# Test: chemical genetic growth profiling, strain panel (AID 1159580);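 note: tested at 20 µM; growth read once vehicle control cultures reached saturation at 30 °C; 1 = growth at the plate median or of vehicle wells; lower values mean less growth of the strain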
# Conditions: growth OD
structure (smiles),measurement,setting,value
CC1(C)C2CC[C@]3(C)C(C(=O)C=C4[C@H]5C[C@@](C)(C(=O)O)CC[C@]5(C)CC[C@]43C)[C@@]2(C)CC[C@@H]1O (some centres not stated),normalized growth,"S. cerevisiae deletion strains, locus YJR075W, strain HOC1, hits give low values",1.05
same,normalized growth,"S. cerevisiae deletion strains, locus YKL009W, strain mrt4, hits give low values",0.921
same,normalized growth,"S. cerevisiae deletion strains, locus YKL068W, hits give low values",1.02
same,normalized growth,"S. cerevisiae deletion strains, locus YKL085W, strain MDH1 (second series), hits give low values",1.02
same,normalized growth,"S. cerevisiae deletion strains, locus YKL085W, strain MDH1, hits give low values",1.02
same,normalized growth,"S. cerevisiae deletion strains, locus YKL160W, strain elf1, hits give low values",0.95
same,normalized growth,"S. cerevisiae deletion strains, locus YKL190W, strain CNB1, hits give low values",1.04
same,normalized growth,"S. cerevisiae deletion strains, locus YKR001C, strain vps1, hits give low values",0.996
same,normalized growth,"S. cerevisiae deletion strains, locus YKR026C, strain gcn3, hits give low values",1.03
same,normalized growth,"S. cerevisiae deletion strains, locus YKR091W, strain srl3, hits give low values",1.01
same,normalized growth,"S. cerevisiae deletion strains, locus YLL001W, strain dnm1, hits give low values",0.867 (active)
same,normalized growth,"S. cerevisiae deletion strains, locus YLL026W, hits give low values",0.979
same,normalized growth,"S. cerevisiae deletion strains, locus YLL041C, strain sdh2, hits give low values",1.01
same,normalized growth,"S. cerevisiae deletion strains, locus YLR027C, strain aat2, hits give low values",0.899 (active)
same,normalized growth,"S. cerevisiae deletion strains, locus YLR039C, strain RIC1, hits give low values",1.1
same,normalized growth,"S. cerevisiae deletion strains, locus YLR058C, strain SHM2, hits give low values",1.03
same,normalized growth,"S. cerevisiae deletion strains, locus YLR102C, strain apc9, hits give low values",1.01
same,normalized growth,"S. cerevisiae deletion strains, locus YLR113W, strain HOG1, hits give low values",1.01
same,normalized growth,"S. cerevisiae deletion strains, locus YLR221C, strain rsa3, hits give low values",0.917
same,normalized growth,"S. cerevisiae deletion strains, locus YLR258W, strain gsy2, hits give low values",0.953
same,normalized growth,"S. cerevisiae deletion strains, locus YLR262C, strain YPT6 (second series), hits give low values",0.702 (active)
same,normalized growth,"S. cerevisiae deletion strains, locus YLR262C, strain YPT6, hits give low values",1.04
same,normalized growth,"S. cerevisiae deletion strains, locus YLR268W, strain sec22, hits give low values",0.944
same,normalized growth,"S. cerevisiae deletion strains, locus YLR320W, strain mms22, hits give low values",0.871 (active)
same,normalized growth,"S. cerevisiae deletion strains, locus YLR330W, strain CHS5, hits give low values",1.04
same,normalized growth,"S. cerevisiae deletion strains, locus YLR342W, strain FKS1 (second series), hits give low values",1.03
same,normalized growth,"S. cerevisiae deletion strains, locus YLR342W, strain FKS1, hits give low values",1.01
same,normalized growth,"S. cerevisiae deletion strains, locus YLR357W, strain rsc2, hits give low values",1.05
same,normalized growth,"S. cerevisiae deletion strains, locus YLR370C, strain arc18, hits give low values",1.01
same,normalized growth,"S. cerevisiae deletion strains, locus YLR371W, strain rom2, hits give low values",1
same,normalized growth,"S. cerevisiae deletion strains, locus YLR384C, strain iki3, hits give low values",1.02
same,normalized growth,"S. cerevisiae deletion strains, locus YLR418C, strain cdc73, hits give low values",1.03
same,normalized growth,"S. cerevisiae deletion strains, locus YML016C, strain PPZ1, hits give low values",1.05
same,normalized growth,"S. cerevisiae deletion strains, locus YML032C, strain rad52, hits give low values",0.991
same,normalized growth,"S. cerevisiae deletion strains, locus YML120C, strain ndi1, hits give low values",0.993
same,normalized growth,"S. cerevisiae deletion strains, locus YML124C, strain tub3, hits give low values",1.02
same,normalized growth,"S. cerevisiae deletion strains, locus YMR058W, strain fet3, hits give low values",0.984
same,normalized growth,"S. cerevisiae deletion strains, locus YMR078C, strain ctf18, hits give low values",1.01
same,normalized growth,"S. cerevisiae deletion strains, locus YMR125W, strain sto1, hits give low values",1.02
same,normalized growth,"S. cerevisiae deletion strains, locus YMR129W, hits give low values",1.01
same,normalized growth,"S. cerevisiae deletion strains, locus YMR205C, strain PFK2, hits give low values",0.843 (active)
same,normalized growth,"S. cerevisiae deletion strains, locus YMR223W, strain ubp8, hits give low values",0.994
same,normalized growth,"S. cerevisiae deletion strains, locus YMR231W, strain pep5, hits give low values",0.984
same,normalized growth,"S. cerevisiae deletion strains, locus YMR263W, strain SAP30, hits give low values",1.03
same,normalized growth,"S. cerevisiae deletion strains, locus YMR307W, strain GAS1, hits give low values",1.02
same,normalized growth,"S. cerevisiae deletion strains, locus YNL067W, strain RPL9B, hits give low values",0.98
same,normalized growth,"S. cerevisiae deletion strains, locus YNL071W, strain lat1, hits give low values",0.603 (active)
same,normalized growth,"S. cerevisiae deletion strains, locus YNL128W, strain TEP1, hits give low values",1.04
same,normalized growth,"S. cerevisiae deletion strains, locus YNL153C, strain GIM3, hits give low values",0.982
same,normalized growth,"S. cerevisiae deletion strains, locus YNL183C, strain NPR1, hits give low values",0.946
same,normalized growth,"S. cerevisiae deletion strains, locus YNL209W, strain ssb2, hits give low values",0.971
same,normalized growth,"S. cerevisiae deletion strains, locus YNL233W, strain BNI4, hits give low values",1.03
same,normalized growth,"S. cerevisiae deletion strains, locus YNL248C, strain rpa49, hits give low values",0.926
same,normalized growth,"S. cerevisiae deletion strains, locus YNL250W, strain rad50, hits give low values",1.01
same,normalized growth,"S. cerevisiae deletion strains, locus YNL271C, strain bni1, hits give low values",1.01
same,normalized growth,"S. cerevisiae deletion strains, locus YNL298W, strain CLA4, hits give low values",0.965
same,normalized growth,"S. cerevisiae deletion strains, locus YNL307C, strain MCK1, hits give low values",1.02
same,normalized growth,"S. cerevisiae deletion strains, locus YNL322C, strain KRE1 (second series), hits give low values",1.01
same,normalized growth,"S. cerevisiae deletion strains, locus YNL322C, strain KRE1, hits give low values",1.05
same,normalized growth,"S. cerevisiae deletion strains, locus YNR049C, strain mso1, hits give low values",1.01
same,normalized growth,"S. cerevisiae deletion strains, locus YNR052C, strain pop2, hits give low values",0.999
same,normalized growth,"S. cerevisiae deletion strains, locus YOL006C, strain TOP1, hits give low values",1.09
same,normalized growth,"S. cerevisiae deletion strains, locus YOL012C, strain htz1",1.33
same,normalized growth,"S. cerevisiae deletion strains, locus YOL147C, strain pex11, hits give low values",1.02
same,normalized growth,"S. cerevisiae deletion strains, locus YOR001W, strain rrp6, hits give low values",1.01
same,normalized growth,"S. cerevisiae deletion strains, locus YOR061W, strain CKA2, hits give low values",1.04
same,normalized growth,"S. cerevisiae deletion strains, locus YOR069W, strain VPS5, hits give low values",1.04
same,normalized growth,"S. cerevisiae deletion strains, locus YOR070C, strain gyp1, hits give low values",0.905 (active)
same,normalized growth,"S. cerevisiae deletion strains, locus YOR080W, strain dia2, hits give low values",1.02
same,normalized growth,"S. cerevisiae deletion strains, locus YOR083W, strain WHI5, hits give low values",0.915
same,normalized growth,"S. cerevisiae deletion strains, locus YOR106W, strain vam3, hits give low values",0.76 (active)
same,normalized growth,"S. cerevisiae deletion strains, locus YOR136W, strain idh2, hits give low values",1.01
same,normalized growth,"S. cerevisiae deletion strains, locus YOR144C, strain elg1, hits give low values",1.02
same,normalized growth,"S. cerevisiae deletion strains, locus YOR184W, strain ser1, hits give low values",0.898
same,normalized growth,"S. cerevisiae deletion strains, locus YOR231W, strain MKK1, hits give low values",1
same,normalized growth,"S. cerevisiae deletion strains, locus YOR265W, strain rbl2, hits give low values",0.995
same,normalized growth,"S. cerevisiae deletion strains, locus YOR270C, strain vph1, hits give low values",0.638 (active)
same,normalized growth,"S. cerevisiae deletion strains, locus YOR290C, strain snf2, hits give low values",0.944
same,normalized growth,"S. cerevisiae deletion strains, locus YOR316C, strain cot1, hits give low values",1.01
same,normalized growth,"S. cerevisiae deletion strains, locus YPL051W, strain arl3, hits give low values",0.892 (active)
same,normalized growth,"S. cerevisiae deletion strains, locus YPL055C, strain LGE1, hits give low values",1.05
same,normalized growth,"S. cerevisiae deletion strains, locus YPL078C, strain atp4, hits give low values",0.869 (active)
same,normalized growth,"S. cerevisiae deletion strains, locus YPL106C, strain sse1, hits give low values",1.17 [resistant] (active)
same,normalized growth,"S. cerevisiae deletion strains, locus YPL240C, strain hsp82, hits give low values",0.97
same,normalized growth,"S. cerevisiae deletion strains, locus YPL241C, strain CIN2, hits give low values",1.05
same,normalized growth,"S. cerevisiae deletion strains, locus YPL256C, strain CLN2, hits give low values",1.03
same,normalized growth,"S. cerevisiae deletion strains, locus YPR119W, strain clb2, hits give low values",1.02
same,normalized growth,"S. cerevisiae deletion strains, locus YPR141C, strain kar3, hits give low values",1.02
same,normalized growth,"S. cerevisiae deletion strains, locus YPR163C, strain tif3, hits give low values",1.02
same,normalized growth,"S. cerevisiae deletion strains, locus YPR167C, strain met16, hits give low values",1.02
same,normalized growth,"S. cerevisiae deletion strains, strain wtn01, hits give low values",0.976
same,normalized growth,"S. cerevisiae strains, strain wild type, hits give low values",1.02
